For experiment [1], the system named is XIP peptide (Xip251-270) binding. As to the kind of experiment: small-molecule binders of XIP peptide, primary screen, biochemical, small-molecule microarray, fluorescence 635/667 nm, 0.1 µg/mL protein (AID 1182). The note with it: fluorescent protein binding, 635 nm, higher = more signal, called active from +8 up or from −8 down.
Experiment [2] has as its system XIP peptide (Xip251-270). As to the kind of experiment: small-molecule binders of XIP peptide, primary screen, biochemical, small-molecule microarray, fluorescence 635/667 nm, 0.5 µg/mL protein (AID 1183). The note with it: small-molecule microarray binding, fluorescence 635 nm; higher = more signal.
The nature of experiment [3]: Plasmodium falciparum growth inhibition, primary screen, strain 3D7, DAPI fluorescence, 100 nL (AID 1184).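 Note: parasites grown inside human red blood cells in medium with human serum.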 The note with it: P. falciparum 3D7 growth, 3 d, higher = more signal.
Experiment [4] deals with Homeobox protein Hox-A13 (Mus musculus) (UniProt Q62424). Kind of experiment: inhibitors of HoxA13-DNA binding, primary screen, biochemical, fluorescence polarization, labeled oligonucleotide (AID 1185). The note with it: 15 min, higher = more signal, called active from +8 up or from −8 down. On the technique in general: Polarisation of emitted light reports the rotation of a fluorescent probe.
Chain of Homeobox protein Hox-A13 (Mus musculus) (Q62424 whole entry, looked up): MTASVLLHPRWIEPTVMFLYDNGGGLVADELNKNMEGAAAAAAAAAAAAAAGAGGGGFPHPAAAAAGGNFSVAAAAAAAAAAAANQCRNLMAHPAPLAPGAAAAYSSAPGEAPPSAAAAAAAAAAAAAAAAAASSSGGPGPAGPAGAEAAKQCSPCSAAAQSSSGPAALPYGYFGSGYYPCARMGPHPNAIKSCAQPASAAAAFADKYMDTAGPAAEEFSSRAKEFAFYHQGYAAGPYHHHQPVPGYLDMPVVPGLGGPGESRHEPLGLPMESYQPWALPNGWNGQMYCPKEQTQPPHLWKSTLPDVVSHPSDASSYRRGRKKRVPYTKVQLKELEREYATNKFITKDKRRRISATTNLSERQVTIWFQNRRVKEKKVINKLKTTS

A short description of experiment [5]: inhibitors of hydroxyurea-induced Chk1 phosphorylation, primary screen, imaging, HeLa, phospho-Chk1 antibody, percent positive cells (AID 1186). The note with it: hydroxyurea-induced phospho-Chk1 immunofluorescence imaging, higher = more signal.
Experiment [6] is described as follows: inhibitors of hydroxyurea-induced Chk1 phosphorylation, primary screen, imaging, HeLa, phospho-Chk1 nuclear intensity (AID 1187). The note with it: hydroxyurea-induced phospho-Chk1 immunofluorescence imaging, higher = more signal.

Calls of active or inactive are those of the source. Unless noted, the rule behind the calls is not given here.

Here are results for 17 compounds from PubChem BioAssay.

Regarding `C=CCC(OC(C)=O)[C@@H]1[C@@H](N(Cc2ccc(-c3cccc(C(F)(F)F)c3)o2)C(=O)Cc2ccc(OC)cc2)c2cc(OCCCO)ccc2N1C(=O)c1ccc2ccccc2c1` (some centres not stated), the composite z-score in experiment [1] is 0.397 (inactive); in experiment [2], 0.0642. Moreover, the z-score in experiment [3] is -2.16; in experiment [4], -2.43 (inactive); in experiment [5], 0.171 (inactive); in experiment [6], 0.284 (inactive).

In the case of `CC(C)[Si](C#CCCCC#N)(Oc1ccccc1Br)C(C)C`, the composite z-score in experiment [1] is 0.983 (inactive); in experiment [2] it was -0.0206. Further, the z-score in experiment [3] was 0.306; in experiment [4], -1.08 (inactive); in experiment [5], 0.365 (inactive); in experiment [6], 0.0882 (inactive).

With `Cc1ccc(S[C@]2(C(=O)O)CC(=O)N(C(C)C)[C@@H]2c2ccc(CO)cc2)cc1`, the composite z-score in experiment [1] was 0.402 (inactive); in experiment [2] it was 0.216. For the same compound, the z-score is 0.252 in experiment [3], -0.292 (inactive) in experiment [4], -0.696 (inactive) in experiment [5] and -0.558 (inactive) in experiment [6].

For `CC(C)[Si](C#CCCCC#N)(O[C@H](c1ccccc1)c1cn(Cc2cccc(Cl)c2)nn1)C(C)C`, the composite z-score in experiment [1] was -0.186 (inactive); in experiment [2] it was 0.605. For the same compound, the z-score in experiment [3] was -1.06; in experiment [4], -0.527 (inactive); in experiment [5], -0.628 (inactive); in experiment [6] it was -0.968 (inactive).

Turning to `C[N+](C)(C)CCCC[C@@H]1NC(=O)[C@H]2C[C@@H](C(=O)NCCCCCCNC(=O)CS)[C@@H](c3ccc(O)cc3)N2C1=O`, the composite z-score is 0.945 (inactive) in experiment [1] and -0.502 in experiment [2]. Besides, the z-score was 0.0331 in experiment [3], -2.68 (inactive) in experiment [4], -0.888 (inactive) in experiment [5] and -0.233 (inactive) in experiment [6].

Regarding `C=CCN1C(=O)[C@]2(Cc3ccccc3)N=C(c3ccc(OCCCO)cc3)O[C@@H]2c2ccccc21`, the figures for the composite z-score in experiment [1] and in experiment [2] were 0.7 (inactive) and 0.812, respectively. Further, the z-score in experiment [3] is -2.1; in experiment [4], -1.6 (inactive); in experiment [5], -0.535 (inactive); in experiment [6] it was -0.461 (inactive).

Take `O=C1C2C=CC(C(O)COCc3ccccc3)N(Nc3ccc([N+](=O)[O-])cc3)C2C(=O)N1c1ccccc1` (configuration not stated): the composite z-score in experiment [1] was -0.183 (inactive); in experiment [2], -0.006. For the same compound, the z-score in experiment [3] is -1.2; in experiment [4], -3.13 (inactive); in experiment [5], 0.0045 (inactive); in experiment [6], 0.54 (inactive).

Turning to `COC(=O)C[C@H]1O[C@@H](CCc2ccccc2)[C@@H](C)[C@@H]1[Si](C)(C)c1ccc(OC)cc1`, the composite z-score in experiment [1] is -0.633 (inactive); in experiment [2], -0.919. The z-score in experiment [3] was -1.63; in experiment [4], -4.56 (inactive); in experiment [5] it was 0.0465 (inactive); in experiment [6] it was 0.33 (inactive).

For `CCN(CC)c1ccc(N2CC=CC34O[C@@H]5C=CCOC(=O)[C@@H]5[C@H]3C(=O)N(CCCCCCO)[C@@H]4C2=O)cc1` (some centres not stated), the composite z-score is 1.07 (inactive) in experiment [1] and 0.659 in experiment [2]. In addition, the z-score in experiment [3] was -0.897; in experiment [4], -5.54 (inactive); in experiment [5], 0.234 (inactive); in experiment [6] it was 0.722 (inactive).

Take `COc1ccc(C(=O)Nc2ccc(CN3C(=O)[C@]4(O[C@H](CC(=O)N5CCC[C@H]5CO)[C@@H]([Si](C)(C)c5ccc(OC)cc5)[C@@H]4C)c4ccccc43)cc2)cc1`: the composite z-score in experiment [1] is 0.731 (inactive); in experiment [2] it was 0.76. Moreover, the z-score in experiment [3] was 0.0279; in experiment [4] it was -2.62 (inactive); in experiment [5] it was 0.303 (inactive); in experiment [6], 0.493 (inactive).

Turning to `O=C1O[C@@H](c2ccccc2)[C@@H](c2ccccc2)N2[C@@H](c3ccc(OCCO)cc3)[C@]3(C(=O)Nc4ccc(C#CC5=CCCCC5)cc43)[C@@H](C(=O)N3CCCCCCC3)[C@H]12`, the figures for the composite z-score in experiment [1] and in experiment [2] were 1.43 (inactive) and 0.679, respectively. Also, the z-score in experiment [3] was -2.22; in experiment [4], -15.4 (active); in experiment [5], 0.201 (inactive); in experiment [6], 0.474 (inactive).

Turning to `C#CCN1[C@H](/C=C/C2CC2)[C@H](Cc2ccccc2)OC(=O)[C@@H]1Cc1ccccc1`, the figures for the composite z-score in experiment [1] and in experiment [2] were 1.42 (inactive) and 0.513, respectively. Moreover, the z-score in experiment [3] was -0.568; in experiment [4], -0.837 (inactive); in experiment [5] it was -0.315 (inactive); in experiment [6], -0.418 (inactive).

Turning to `COc1cc2c(cc1OC)CN(C(=O)[C@H]1[C@@H]3C(=O)O[C@@H](c4ccccc4)[C@@H](c4ccccc4)N3[C@@H](c3ccccc3OCCO)[C@]13C(=O)Nc1ccc(C#CCCO)cc13)CC2`, the composite z-score in experiment [1] is 0.138 (inactive); in experiment [2] it was 0.438. Further, the z-score in experiment [3] was -2.16; in experiment [4] it was 1.23 (inactive); in experiment [5], 0.211 (inactive); in experiment [6], 0.0914 (inactive).

In the case of `O=C1OCC=C[C@H]2OC34C=CCN(Cn5nnc6ccccc65)C(=O)[C@H]3N(CCCCCO)C(=O)[C@@H]4[C@@H]12` (some centres not stated), the values for the composite z-score in experiment [1] and in experiment [2] were 0.537 (inactive) and 0.193, respectively. Further, the z-score in experiment [3] was -0.133; in experiment [4], -3.27 (inactive); in experiment [5], -0.288 (inactive); in experiment [6], -0.398 (inactive).

Consider `CCCCC(O)C1C=CC2C(=O)N(C)C(=O)C2N1N1CCCCC1` (configuration not stated), for which the composite z-score in experiment [1] was 0.0433 (inactive); in experiment [2] it was 0.941. Besides, the z-score in experiment [3] is -0.133; in experiment [4], -6.77 (inactive); in experiment [5] it was 0.492 (inactive); in experiment [6] it was 0.154 (inactive).

With `CC#CC(=O)Oc1ccc(Br)cc1C=CC(=O)OCC`, the composite z-score in experiment [1] was 1.17 (inactive); in experiment [2], -0.101. For the same compound, the z-score in experiment [3] is -1.65; in experiment [4] it was -3.79 (inactive); in experiment [5], 0.309 (inactive); in experiment [6], -1.03 (inactive).

In the case of `COC(=O)[C@@]1(Cc2ccc(F)cc2)[C@H]2c3cc(C(=O)N(C)C)n(Cc4cc(C)n(C)n4)c3C[C@H]2CN1C(=O)c1ccccc1`, the composite z-score in experiment [1] was 0.537 (inactive); in experiment [2], 0.801. Further, the z-score is -0.358 in experiment [3], -1.42 (inactive) in experiment [4], 0.669 (inactive) in experiment [5] and 0.333 (inactive) in experiment [6].
